Here are results for 5 molecules from PubChem BioAssay.

Calls of active or inactive are those of the source.

The nature of assay [1]: small molecules captured by biotinylated probe aFSTL3 – biochemical, small-molecule microarray, fluorescence 635/667, stem cell growth factor project, primary screen (AID 1064).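 Further: measures binding of the biotinylated anti-FSTL3 antibody to printed compounds.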 The conditions noted are these: higher = more signal.
Assay [2] can be described thus: binders from COS7 lysate, DM2A8 probe, primary screen, torsin A project, cell lysate, small-molecule microarray, fluorescence 635/667 (AID 1065). The settings on record: higher = more signal, COS7 lysate expressing mutant human TOR1A.
The nature of assay [3]: small molecules captured by biotinylated probe aFGF2 – biochemical, small-molecule microarray, fluorescence 635/667, stem cell growth factor project, primary screen (AID 1067).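 Further: measures binding of biotinylated aFGF2 protein to printed compounds on slides; z-score merges feature fluorescence and signal-to-noise across triplicate slides.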 The conditions noted are these: higher = more signal.
Assay [4] can be described thus: small molecules captured by biotinylated probe aFGF10 – biochemical, small-molecule microarray, fluorescence 635/667, stem cell growth factor project, primary screen (AID 1071).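 Further: score merges 667 nm spot intensity and signal to noise from triplicate slides.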 The settings on record: higher = more signal.
For assay [5], the target named is Neurogenic locus notch homolog protein 2 (Homo sapiens) (UniProt Q04721). Briefly: small molecules binding Notch2 protein – biochemical, small-molecule microarray, 635 nm fluorescence, stem cell growth factors, primary screen (AID 1073). The conditions noted are these: higher = more signal.
The target of assay [6] is Pro-neuregulin-1, membrane-bound isoform (Homo sapiens) (UniProt Q02297). Briefly: small molecules binding neuregulin-1 protein – biochemical, small-molecule microarray, fluorescence 635/667, psychiatric disease protein project, primary screen (AID 1075).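 Further: score combines 667 nm spot fluorescence with signal to noise.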 The settings on record: NRG1 binding, 635 nm fluorescence, higher = more signal.
The subject of assay [7] is Neuregulin-1 EGF-like domain. The assay can be described thus: small molecules binding NRG1 EGF domain – biochemical, small-molecule microarray, 635 nm fluorescence, primary screen (AID 1081).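 Further: binding of the protein to compounds printed on small-molecule microarray slides.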 The settings on record: higher = more signal.
Assay [8] can be described thus: FRG1 expression reporter modulators in myotubes – cell-based, C2C12 myotubes, firefly/Renilla luciferase, luminescence, FRG1 inhibition for FSHD, primary screen (AID 1084). The settings on record: FRG1 promoter luciferase, higher = more signal, called active from +8 up or from −8 down.
Assay [9] in a line: small molecules captured by biotinylated probe aFST – biochemical, small-molecule microarray, fluorescence 635/667, stem cell growth factor project, primary screen (AID 1086).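 Further: score merges 667 nm fluorescence with signal-to-noise of each printed compound spot.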 The settings on record: higher = more signal.
Assay [10] can be described thus: binders of probe aHhip on microarray, primary screen, stem cell growth factor project, biochemical, small-molecule microarray, fluorescence 635/667 (AID 1087).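 Further: score merges spot fluorescence at 667nm with spot signal to noise ratio.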 The conditions noted are these: higher = more signal.
The test system of assay [11] is PRMT1 (protein arginine N-methyltransferase 1). Briefly: small molecules binding arginine methyltransferase PRMT1 – biochemical, small-molecule microarray, 635 nm fluorescence, primary screen (AID 1088).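 Further: binding of Prmt1 protein to compounds spotted on small-molecule microarray slides.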 The conditions noted are these: higher = more signal.
Assay [12] is described as follows: growth effects on S. cerevisiae YJM789 – YJM789 clinical isolate, OD600, 24 h, basal, primary screen (AID 1089).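 Further: growth of clinical yeast isolate S. cerevisiae YJM 789 seeded 1000 cells per well; test concentration not given here.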 The settings on record: higher = more signal, called active from +8 up or from −8 down.
Assay [13] is described as follows: S. pombe growth modifiers, basal conditions – strain 972, OD600, 24 h, no modulator, primary screen (AID 1090).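 Further: basal condition with compound alone and no growth modifier present; test concentration not given here.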 The settings on record: S. pombe 972 growth, higher = more signal, called active from +8 up or from −8 down.
The nature of assay [14]: budding yeast growth modifiers under rapamycin – strain BY4716, OD600, 96 h, primary screen (AID 1091). Further: test concentration not given here. The conditions noted are these: S. cerevisiae BY4716 + rapamycin, higher = more signal, called active from +8 up or from −8 down.
The target of assay [15] is Torsin-1A-interacting protein 2 (Homo sapiens) (UniProt Q8NFQ8). The assay can be described thus: small molecules binding lysate-expressed LULL1 – cell lysate, human LULL1 lysate, 635/667 nm fluorescence, primary screen (AID 1092).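 Further: probe is lysate of COS7 cells overexpressing human LULL1; score merges per-feature 667 nm fluorescence with signal-to-noise.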 The settings on record: small-molecule microarray, hLULL1 lysate binding, 635 nm fluorescence; higher = more signal.
Assay [16] in a line: optical density change of DRC41 E. coli – strain DRC41, OD650, 24 h, E. coli filamentation project, primary screen (AID 1093).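 Further: MC1000 strain lacking acrAB efflux and sulA so SOS filamentation is blocked; test concentration not given here.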 The conditions noted are these: E. coli DRC41 growth, higher = more signal, called active from +8 up or from −8 down.
Assay [17] can be described thus: probe aLefty2 binding to arrayed compounds – biochemical, biotinylated probe, 635/667 nm fluorescence, primary screen (AID 1094).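 Further: score merges spot fluorescence near 667 nm with spot signal-to-noise ratio.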 The settings on record: small-molecule microarray, higher = more signal.
For assay [18], the system named is Noggin (protein binding on small-molecule microarray). Briefly: small molecules binding Noggin protein – biochemical, 635/667 nm fluorescence, primary screen (AID 1095).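 Further: score merges 667 nm feature fluorescence with signal to noise over triplicate slides.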 The conditions noted are these: 635 nm fluorescence, higher = more signal.
Assay [19] has as its target Neurogenic locus notch homolog protein 3 (Homo sapiens) (UniProt Q9UM47). Briefly: small molecules binding NOTCH3 protein – biochemical, 635/667 nm fluorescence, primary screen (AID 1096). The conditions noted are these: small-molecule microarray, 635 nm fluorescence, higher = more signal.
Assay [20] can be described thus: probe aEGFR binding to arrayed compounds – biochemical, biotinylated probe, 635/667 nm fluorescence, primary screen (AID 1097).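 Further: probe is a biotinylated anti-EGFR antibody binding compounds printed on slides; score combines fluorescence near 667 nm and signal to noise of each spot.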 The settings on record: small-molecule microarray, higher = more signal.

Neurogenic locus notch homolog protein 2 (Homo sapiens), sequence (Q04721 whole entry, looked up, canonical isoform): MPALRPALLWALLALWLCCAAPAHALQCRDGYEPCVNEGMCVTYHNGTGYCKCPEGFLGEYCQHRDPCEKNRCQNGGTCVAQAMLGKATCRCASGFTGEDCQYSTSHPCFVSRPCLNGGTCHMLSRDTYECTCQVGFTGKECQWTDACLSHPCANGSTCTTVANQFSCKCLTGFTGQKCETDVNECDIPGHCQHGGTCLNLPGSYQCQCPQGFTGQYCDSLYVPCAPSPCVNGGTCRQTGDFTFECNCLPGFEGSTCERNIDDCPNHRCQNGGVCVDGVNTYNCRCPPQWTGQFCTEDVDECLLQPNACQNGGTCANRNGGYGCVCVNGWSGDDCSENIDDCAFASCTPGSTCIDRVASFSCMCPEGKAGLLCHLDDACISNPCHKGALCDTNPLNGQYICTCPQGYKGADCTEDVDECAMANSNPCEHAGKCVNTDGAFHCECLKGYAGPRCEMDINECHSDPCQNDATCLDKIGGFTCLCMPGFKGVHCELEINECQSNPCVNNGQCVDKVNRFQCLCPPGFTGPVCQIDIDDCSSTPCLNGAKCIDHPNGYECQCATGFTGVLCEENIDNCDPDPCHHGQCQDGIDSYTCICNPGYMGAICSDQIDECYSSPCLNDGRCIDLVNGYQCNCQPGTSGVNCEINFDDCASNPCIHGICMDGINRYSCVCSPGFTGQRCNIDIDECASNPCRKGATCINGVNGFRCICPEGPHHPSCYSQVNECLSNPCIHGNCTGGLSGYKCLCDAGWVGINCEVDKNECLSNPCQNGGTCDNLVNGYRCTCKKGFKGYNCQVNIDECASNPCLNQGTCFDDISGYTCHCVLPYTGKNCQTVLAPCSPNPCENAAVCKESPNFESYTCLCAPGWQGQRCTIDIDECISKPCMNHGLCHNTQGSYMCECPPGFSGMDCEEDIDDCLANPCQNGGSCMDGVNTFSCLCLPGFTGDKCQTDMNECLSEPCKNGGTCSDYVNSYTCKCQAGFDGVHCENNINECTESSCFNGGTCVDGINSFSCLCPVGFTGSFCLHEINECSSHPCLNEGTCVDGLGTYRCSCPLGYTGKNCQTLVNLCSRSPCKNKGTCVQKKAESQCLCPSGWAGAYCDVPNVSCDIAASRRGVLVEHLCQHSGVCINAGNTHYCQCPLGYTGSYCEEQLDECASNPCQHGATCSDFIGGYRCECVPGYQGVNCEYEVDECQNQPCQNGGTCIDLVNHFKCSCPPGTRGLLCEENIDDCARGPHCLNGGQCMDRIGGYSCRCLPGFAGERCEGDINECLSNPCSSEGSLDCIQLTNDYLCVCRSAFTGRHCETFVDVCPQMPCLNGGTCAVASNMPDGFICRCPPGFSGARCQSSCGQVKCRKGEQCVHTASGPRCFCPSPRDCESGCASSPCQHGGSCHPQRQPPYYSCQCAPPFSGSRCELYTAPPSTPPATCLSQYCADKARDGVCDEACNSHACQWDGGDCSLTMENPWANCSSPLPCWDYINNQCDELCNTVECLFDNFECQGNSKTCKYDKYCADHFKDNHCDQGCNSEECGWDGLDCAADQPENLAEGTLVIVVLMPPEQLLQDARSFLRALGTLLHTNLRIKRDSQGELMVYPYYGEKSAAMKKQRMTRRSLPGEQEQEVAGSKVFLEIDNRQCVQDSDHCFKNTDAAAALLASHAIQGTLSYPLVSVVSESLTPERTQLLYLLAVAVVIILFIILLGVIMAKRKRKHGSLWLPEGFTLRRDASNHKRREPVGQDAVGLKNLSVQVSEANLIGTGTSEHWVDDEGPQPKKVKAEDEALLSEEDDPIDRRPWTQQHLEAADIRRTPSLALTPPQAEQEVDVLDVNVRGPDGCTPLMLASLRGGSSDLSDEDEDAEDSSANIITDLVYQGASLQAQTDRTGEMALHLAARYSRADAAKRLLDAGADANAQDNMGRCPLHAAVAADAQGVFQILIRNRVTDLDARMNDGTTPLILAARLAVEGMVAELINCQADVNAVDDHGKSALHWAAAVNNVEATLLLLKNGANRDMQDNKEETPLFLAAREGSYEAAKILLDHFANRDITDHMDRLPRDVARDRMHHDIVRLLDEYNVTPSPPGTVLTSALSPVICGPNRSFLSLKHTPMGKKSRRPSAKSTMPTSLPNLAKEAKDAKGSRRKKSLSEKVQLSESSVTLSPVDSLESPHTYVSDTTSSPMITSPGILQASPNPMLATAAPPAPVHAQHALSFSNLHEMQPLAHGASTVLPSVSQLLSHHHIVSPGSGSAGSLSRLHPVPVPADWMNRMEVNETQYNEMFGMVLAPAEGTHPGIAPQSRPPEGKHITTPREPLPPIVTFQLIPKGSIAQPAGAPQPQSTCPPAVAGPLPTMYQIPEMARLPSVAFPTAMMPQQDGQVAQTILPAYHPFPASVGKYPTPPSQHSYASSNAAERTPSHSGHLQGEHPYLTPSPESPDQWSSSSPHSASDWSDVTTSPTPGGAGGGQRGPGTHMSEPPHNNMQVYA
Torsin-1A-interacting protein 2 (Homo sapiens), sequence (Q8NFQ8 whole entry, looked up): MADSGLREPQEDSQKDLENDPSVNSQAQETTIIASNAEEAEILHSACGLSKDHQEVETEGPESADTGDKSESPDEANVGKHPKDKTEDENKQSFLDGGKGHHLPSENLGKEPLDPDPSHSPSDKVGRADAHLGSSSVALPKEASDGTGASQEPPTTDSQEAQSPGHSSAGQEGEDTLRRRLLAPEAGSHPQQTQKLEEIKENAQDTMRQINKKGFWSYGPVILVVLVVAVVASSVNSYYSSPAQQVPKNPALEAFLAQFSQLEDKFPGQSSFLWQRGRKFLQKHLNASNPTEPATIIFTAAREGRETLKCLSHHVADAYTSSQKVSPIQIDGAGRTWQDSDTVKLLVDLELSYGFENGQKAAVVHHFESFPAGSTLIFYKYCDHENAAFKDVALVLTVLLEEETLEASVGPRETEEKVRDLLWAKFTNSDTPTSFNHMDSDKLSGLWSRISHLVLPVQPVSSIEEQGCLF
Pro-neuregulin-1, membrane-bound isoform (Homo sapiens), sequence (Q02297 whole entry, looked up, the tested form may be a part, canonical isoform): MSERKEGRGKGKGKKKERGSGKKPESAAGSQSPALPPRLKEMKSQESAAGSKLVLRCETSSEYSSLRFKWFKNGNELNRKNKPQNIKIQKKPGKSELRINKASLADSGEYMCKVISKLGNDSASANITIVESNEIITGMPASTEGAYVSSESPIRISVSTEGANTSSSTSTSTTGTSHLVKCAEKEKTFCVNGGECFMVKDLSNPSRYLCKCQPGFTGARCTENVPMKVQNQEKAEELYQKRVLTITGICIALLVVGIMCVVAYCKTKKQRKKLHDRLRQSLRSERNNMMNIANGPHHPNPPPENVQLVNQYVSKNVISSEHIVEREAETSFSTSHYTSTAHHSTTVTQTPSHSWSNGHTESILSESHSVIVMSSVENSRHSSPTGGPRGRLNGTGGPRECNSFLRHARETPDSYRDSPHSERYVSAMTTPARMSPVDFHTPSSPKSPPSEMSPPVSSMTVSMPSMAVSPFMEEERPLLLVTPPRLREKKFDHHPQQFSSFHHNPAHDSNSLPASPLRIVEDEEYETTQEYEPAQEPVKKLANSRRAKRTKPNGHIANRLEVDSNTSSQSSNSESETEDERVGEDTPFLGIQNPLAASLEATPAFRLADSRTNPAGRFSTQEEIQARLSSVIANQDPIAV

For the molecule `C[C@H]1NC(=O)[C@H](Cc2ccccc2)NC(=O)[C@@]23C(=O)N[C@@H](Cc4ccccc4)C2[C@H](C)[C@@]2(C)O[C@H]2C3/C=C/C/C=C\CNC1=O` (stereo not given in full), the composite z-score is -0.231 in assay [1]; 0.32 in assay [2]; -0.0878 in [3]; -0.32 in [4]; -0.221 in assay [5]; -0.547 in assay [6]. Further, the composite z-score was -0.867 in assay [7]; -0.146 in assay [9]; 0.238 in assay [10]; -0.839 in assay [11]; -1.32 in assay [15]; -0.0724 in assay [17]. Besides, the results for the composite z-score in assay [18], in [19] and in [20] were -0.389, -0.795 and -0.183, respectively. Besides, the z-score is 0.049 (inactive) in assay [8]; 0.967 (inactive) in assay [12]; 0.266 (inactive) in assay [13]; 0.865 (inactive) in assay [14]; 1 (inactive) in assay [16].
Turning to `CC(C)C(O)C1C=CC2C(=O)N(c3ccccc3)C(=O)C2N1Nc1ccc(C#N)cc1` (stereo not given), the composite z-score in assay [1] was determined as 0.946; in assay [2] it was 0.303; in assay [3], 0.238; in [4], 1.07; in assay [5], 1.7; in assay [6], 1.72. The composite z-score in assay [7] was 1.23; in [9], 1.49; in assay [10] it was -0.168; in [11], 1.04; in assay [15], 3.17; in assay [17], 0.576. Besides, the composite z-score was -0.388 in assay [18], 0.903 in assay [19] and 0.154 in [20]. Moreover, the z-score in assay [8] is 0.596 (inactive); in assay [12], -0.108 (inactive); in assay [13], 0.349 (inactive); in [14], 1.39 (inactive); in assay [16], -0.364 (inactive).
With `C=CC[C@@]1(C(=O)N2CCOCC2)N=C(c2ccc(OCCCO)cc2)O[C@@H]1c1ccccc1N=[N+]=[N-]`, the composite z-score in assay [1] was 0.529; in [2], 0.985; in assay [3] it was -0.0073; in assay [4], 0.853; in [5] it was 1.53; in assay [6], 1.44. Further, the composite z-score came out at 1.19 in assay [7]; 0.993 in assay [9]; 0.21 in [10]; 1.54 in [11]; 3.41 in assay [15]; 0.362 in assay [17]. Moreover, the composite z-score is 0.998 in assay [18], 1.13 in assay [19] and 0.353 in assay [20]. In addition, the z-score in [8] was -0.469 (inactive); in [12], -1.27 (inactive); in assay [13], -1.02 (inactive); in [14], 0.811 (inactive); in assay [16], 0.639 (inactive).
As for `COC(=O)[C@@]1(Cc2ccccc2)[C@H]2c3cc(C(=O)N(C)C)n(Cc4cc(C)n(C)n4)c3C[C@H]2CN1C(=O)c1ccccc1`, the composite z-score in assay [1] is 0.512; in assay [2] it was 0.403; in assay [3], -0.221; in [4] it was -0.0117; in assay [5], 1.69; in [6], 1.51. For the same molecule, the composite z-score in [7] was 1.27; in assay [9] it was 1.51; in assay [10], 0.628; in assay [11] it was 0.0423; in assay [15], 3.96; in assay [17], 0.0382. Besides, the composite z-score in [18] was -0.127; in assay [19] it was 0.809; in assay [20] it was 0.238. Also, the z-score was 0.0005 (inactive) in assay [8]; -0.571 (inactive) in [12]; -0.528 (inactive) in [13]; -0.649 (inactive) in [14]; -0.564 (inactive) in assay [16].
Consider `[N-]=[N+]=NCc1ccccc1C[C@]1(C(=O)NCC(O)CO)N=C(c2ccc(OCCCO)cc2)O[C@H]1c1ccccc1N=[N+]=[N-]` (stereo not given in full), for which the composite z-score in [1] was 1.55; in assay [2] it was 0.459; in [3], -0.01; in assay [4] it was 0.77; in assay [5], 0.814; in [6] it was 1.17. The composite z-score is 0.731 in assay [7]; 0.575 in assay [9]; -0.194 in assay [10]; -0.384 in assay [11]; 2.61 in [15]; 0.679 in assay [17]. Further, the composite z-score in [18] is -0.761; in [19], -0.25; in [20] it was 0.428. Further, the z-score was -0.5 (inactive) in assay [8]; 0.727 (inactive) in assay [12]; 0.325 (inactive) in assay [13]; 2.77 (inactive) in assay [14]; 1.02 (inactive) in assay [16].
